Experimental data from PubChem BioAssay.
The source made the active and inactive calls.

Assays:
Albumin (Bos taurus) = Albumin (Bos taurus) (UniProt P02769); test: bovine serum albumin binders on microarray, profiling panel, artefact control for SMM control protein annotation, biochemical, small-molecule microarray, Alexa647 label, 635/667 nm fluorescence (AID 1118); conditions: BSA-A647 binding, fluorescence 635 nm, higher = more signal;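 also: score merges 667 nm emission intensity and signal-to-noise per printed compound spot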
Albumin (Bos taurus), sequence (P02769 whole entry, looked up): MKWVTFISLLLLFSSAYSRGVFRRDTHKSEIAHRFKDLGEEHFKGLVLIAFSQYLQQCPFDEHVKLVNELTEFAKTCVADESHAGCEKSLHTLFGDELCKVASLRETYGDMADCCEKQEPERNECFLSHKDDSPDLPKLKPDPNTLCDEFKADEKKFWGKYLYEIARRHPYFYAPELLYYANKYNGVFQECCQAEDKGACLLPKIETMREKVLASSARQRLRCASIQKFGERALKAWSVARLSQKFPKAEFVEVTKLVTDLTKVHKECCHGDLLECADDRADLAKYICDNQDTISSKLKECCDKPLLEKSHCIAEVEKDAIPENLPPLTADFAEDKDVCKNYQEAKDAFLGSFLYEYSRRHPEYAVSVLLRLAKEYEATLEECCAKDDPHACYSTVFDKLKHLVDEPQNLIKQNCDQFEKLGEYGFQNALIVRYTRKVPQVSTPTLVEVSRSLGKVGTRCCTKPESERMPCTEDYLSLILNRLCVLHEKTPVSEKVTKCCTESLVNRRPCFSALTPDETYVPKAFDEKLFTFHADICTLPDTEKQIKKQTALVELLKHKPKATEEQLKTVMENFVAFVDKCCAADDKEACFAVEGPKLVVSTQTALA

[1] = small-molecule microarray binders of probe aXIP, primary screen, biochemical, NeuroSMM set, 635/667 nm fluorescence (AID 1119); conditions: higher = more signal, called active from +8 up or from −8 down;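 also: probe is the protein aXip251-270 applied at 1 µg/mL to compound-printed slides; binding of probe to printed compounds measured as 667 nm fluorescence plus signal to noise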
[2] = small-molecule binders of probe aNOTCH3, primary screen, biochemical, small-molecule microarray, 635/667 nm fluorescence (AID 1120); conditions: higher = more signal;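 also: probe is a biotin-tagged antibody raised against NOTCH3 rather than NOTCH3 protein; score merges spot fluorescence near 667 nm with spot signal to noise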
[3] = small-molecule binders of probe aNOTCH2, primary screen, biochemical, small-molecule microarray, 635/667 nm fluorescence (AID 1121); conditions: higher = more signal;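 also: score merges feature fluorescence read at 667 nm with its signal to noise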
[4] = target: Carbonic anhydrase 2 (Homo sapiens) (UniProt P00918); test: CAII small-molecule binders, profiling panel, biochemical, small-molecule microarray, Alexa647-labelled CAII (AID 1122); conditions: CAII-A647 binding fluorescence, higher = more signal
[5] = COS7 lysate on small-molecule microarray, probe aHis, 635 nm (AID 1123); conditions: COS7 cell lysate, fluorescence, higher = more signal;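 also: z-score combines 667nm fluorescence intensity with signal-to-noise per printed compound spot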
[6] = compound binding in COS7 lysate, probe aLAP1, primary screen, cell lysate, small-molecule microarray (AID 1124); conditions: probe aLAP1, fluorescence, higher = more signal;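 also: lysate comes from COS7 cells expressing LAP1 and is applied at 0.3 µg/mL; score merges spot fluorescence near 667 nm with signal-to-noise over triplicate slides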
Sam68 (KHDRBS1) = test: Sam68 small-molecule binders, primary screen, biochemical, small-molecule microarray, 635 nm fluorescence (AID 1125); conditions: small-molecule microarray binding, higher = more signal;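 also: score merges 667 nm channel intensity with signal to noise over triplicate slides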
[7] = tested on: Chordin-like protein 2 (CHRDL2); test: CHRDL2 small-molecule binders, primary screen, biochemical, small-molecule microarray, 635 nm fluorescence (AID 1126); conditions: small-molecule microarray binding, fluorescence 635 nm; higher = more signal;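 also: printed compound slides probed with Chrdl2 protein at 4 µg/mL for 1 h at 4 C; score merges 667 nm emission intensity with signal to noise over three replicate slides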
[8] = target: Concanavalin-A (Canavalia ensiformis) (UniProt P02866); test: ConA small-molecule binders, primary screen, artefact control for SMM control protein annotation, biochemical, small-molecule microarray, Alexa647 label, 635 nm (AID 1127); conditions: ConA-A647 binding fluorescence, higher = more signal;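 also: z combines 667 nm emission intensity with signal-to-noise across three replicate slides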
Concanavalin-A (Canavalia ensiformis), sequence (P02866 whole entry, looked up): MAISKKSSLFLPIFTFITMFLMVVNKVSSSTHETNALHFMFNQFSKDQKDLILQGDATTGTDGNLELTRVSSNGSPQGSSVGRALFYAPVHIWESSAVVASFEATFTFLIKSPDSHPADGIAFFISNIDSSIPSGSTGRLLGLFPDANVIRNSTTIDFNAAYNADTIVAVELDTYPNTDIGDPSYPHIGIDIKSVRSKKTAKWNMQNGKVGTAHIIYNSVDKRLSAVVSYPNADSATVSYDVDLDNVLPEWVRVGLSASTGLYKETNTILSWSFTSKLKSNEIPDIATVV

[9] = anti-His antibody binders, primary screen, artefact control for SMM control protein annotation, biochemical, small-molecule microarray, 635 nm fluorescence (AID 1128); conditions: anti-His Alexa647 antibody binding, higher = more signal;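 also: score merges feature fluorescence with signal-to-noise for each printed compound spot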
[10] = tested on: Human papillomavirus type 1a E7 protein (residues 1-88); test: HPV1a E7 small-molecule binders, primary screen, biochemical, small-molecule microarray, residues 1-88, 635 nm (AID 1129); conditions: small-molecule microarray binding, fluorescence 635 nm; higher = more signal
[11] = target: Focal adhesion kinase 1 (Homo sapiens) (UniProt Q05397); test: small-molecule microarray binders of FAK, primary screen, biochemical, 635/667 nm fluorescence, BSA, DTT (AID 1130); conditions: PTK2 binding, 635 nm fluorescence, higher = more signal;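 also: composite of spot emission at 667 nm and signal to noise over triplicate slides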
Focal adhesion kinase 1 (Homo sapiens), sequence (Q05397 whole entry, looked up): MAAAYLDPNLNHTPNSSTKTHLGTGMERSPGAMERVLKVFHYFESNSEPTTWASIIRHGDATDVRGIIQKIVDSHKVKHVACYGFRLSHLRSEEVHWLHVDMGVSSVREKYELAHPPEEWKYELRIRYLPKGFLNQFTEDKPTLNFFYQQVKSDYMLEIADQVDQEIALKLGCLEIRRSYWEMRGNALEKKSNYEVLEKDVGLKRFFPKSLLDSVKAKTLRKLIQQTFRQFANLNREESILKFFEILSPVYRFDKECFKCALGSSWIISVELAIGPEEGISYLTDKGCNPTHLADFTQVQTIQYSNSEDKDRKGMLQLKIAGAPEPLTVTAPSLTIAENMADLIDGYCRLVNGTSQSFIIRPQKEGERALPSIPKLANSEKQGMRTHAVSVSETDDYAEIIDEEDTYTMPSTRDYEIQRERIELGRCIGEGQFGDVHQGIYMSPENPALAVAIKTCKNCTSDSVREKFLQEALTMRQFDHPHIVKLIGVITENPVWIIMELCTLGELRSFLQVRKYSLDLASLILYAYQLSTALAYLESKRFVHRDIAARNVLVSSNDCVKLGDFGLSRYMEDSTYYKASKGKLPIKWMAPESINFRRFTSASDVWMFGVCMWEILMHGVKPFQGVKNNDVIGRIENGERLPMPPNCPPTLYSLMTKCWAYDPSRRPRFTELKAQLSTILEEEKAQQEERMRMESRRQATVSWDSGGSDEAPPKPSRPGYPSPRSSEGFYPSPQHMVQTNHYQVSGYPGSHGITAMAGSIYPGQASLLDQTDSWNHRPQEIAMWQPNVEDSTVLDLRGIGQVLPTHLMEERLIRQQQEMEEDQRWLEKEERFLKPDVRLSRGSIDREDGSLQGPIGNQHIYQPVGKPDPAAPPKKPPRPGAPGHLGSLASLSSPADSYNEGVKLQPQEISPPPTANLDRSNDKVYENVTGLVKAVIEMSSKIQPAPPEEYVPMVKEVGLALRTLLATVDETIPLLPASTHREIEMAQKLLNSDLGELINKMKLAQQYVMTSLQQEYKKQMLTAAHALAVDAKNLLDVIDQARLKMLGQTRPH

[12] = tested on: Fibrinogen (Alexa647-labelled); test: fibrinogen binders on compound microarrays, profiling panel, artefact control for SMM control-protein annotation, biochemical, small-molecule microarray, 635/667 nm fluorescence (AID 1131); conditions: fibrinogen-A647 binding fluorescence, higher = more signal;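 also: z-score merges 667 nm fluorescence with per-spot signal-to-noise over triplicate slides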
[13] = target: Follistatin (Homo sapiens) (UniProt P19883); test: follistatin binders on small-molecule microarrays, primary screen, biochemical, small-molecule microarray, 635/667 nm fluorescence (AID 1132); conditions: FST binding, 635 nm fluorescence, higher = more signal
Follistatin (Homo sapiens), sequence (P19883 whole entry, looked up): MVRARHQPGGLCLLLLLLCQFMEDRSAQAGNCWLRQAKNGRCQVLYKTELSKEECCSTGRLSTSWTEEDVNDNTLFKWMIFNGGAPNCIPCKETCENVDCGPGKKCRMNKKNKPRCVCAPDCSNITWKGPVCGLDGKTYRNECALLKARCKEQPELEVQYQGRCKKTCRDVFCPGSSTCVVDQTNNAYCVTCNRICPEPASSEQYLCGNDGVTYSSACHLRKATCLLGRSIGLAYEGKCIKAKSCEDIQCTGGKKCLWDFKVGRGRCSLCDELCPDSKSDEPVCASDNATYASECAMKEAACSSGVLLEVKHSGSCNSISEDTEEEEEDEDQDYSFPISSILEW

[14] = target: Fibroblast growth factor 2 (Homo sapiens) (UniProt P09038); test: FGF2 binders on small-molecule microarrays, primary screen, biochemical, small-molecule microarray, 635/667 nm fluorescence (AID 1133); conditions: small-molecule microarray binding, FGF2, fluorescence 635/667; higher = more signal
Fibroblast growth factor 2 (Homo sapiens), sequence (P09038 whole entry, looked up): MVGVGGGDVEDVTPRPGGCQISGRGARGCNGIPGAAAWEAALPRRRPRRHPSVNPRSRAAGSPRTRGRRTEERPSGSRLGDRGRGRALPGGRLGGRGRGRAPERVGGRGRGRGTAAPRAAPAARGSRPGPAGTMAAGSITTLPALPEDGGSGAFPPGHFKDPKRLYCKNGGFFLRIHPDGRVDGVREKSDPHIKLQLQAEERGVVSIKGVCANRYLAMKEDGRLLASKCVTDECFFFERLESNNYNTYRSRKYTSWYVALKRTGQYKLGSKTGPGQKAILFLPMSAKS

[15] = mitochondrial membrane potential change in A549 cells, profiling panel, cell-based, JC-1 fluorescence, basal, 24 h, 100 nL (AID 1138); conditions: higher = more signal;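 also: A549 lung adenocarcinoma cells under basal conditions with no added stimulus; test concentration not given here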
Lefty1 = Lefty1 binders on small-molecule microarrays, primary screen, biochemical, small-molecule microarray, 635/667 nm fluorescence (AID 1139); conditions: small-molecule microarray binding, fluorescence 635/667; higher = more signal
[16] = tested on: wheat germ agglutinin (Triticum aestivum), Alexa647-labelled; test: wheat germ agglutinin binders on compound microarrays, profiling panel, artefact control for SMM control-protein annotation, biochemical, small-molecule microarray, 635/667 nm fluorescence (AID 1140); conditions: WGA-A647 binding, 635 nm fluorescence, higher = more signal;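 also: score merges 667 nm feature emission with signal to noise over triplicate slides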
[17] = target: Luciferin 4-monooxygenase (Photinus pyralis) (UniProt P08659); test: firefly luciferase enzyme inhibitors, primary screen, biochemical, luminescence, purified enzyme, 2006 set (AID 1141); conditions: SteadyGlo luminescence, 30 min, higher = more signal, called active from +8 up or from −8 down;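 also: cell-free assay with purified firefly luciferase at 100 ng per well in PBS; test concentration not given here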
Luciferin 4-monooxygenase (Photinus pyralis), sequence (P08659 whole entry, looked up): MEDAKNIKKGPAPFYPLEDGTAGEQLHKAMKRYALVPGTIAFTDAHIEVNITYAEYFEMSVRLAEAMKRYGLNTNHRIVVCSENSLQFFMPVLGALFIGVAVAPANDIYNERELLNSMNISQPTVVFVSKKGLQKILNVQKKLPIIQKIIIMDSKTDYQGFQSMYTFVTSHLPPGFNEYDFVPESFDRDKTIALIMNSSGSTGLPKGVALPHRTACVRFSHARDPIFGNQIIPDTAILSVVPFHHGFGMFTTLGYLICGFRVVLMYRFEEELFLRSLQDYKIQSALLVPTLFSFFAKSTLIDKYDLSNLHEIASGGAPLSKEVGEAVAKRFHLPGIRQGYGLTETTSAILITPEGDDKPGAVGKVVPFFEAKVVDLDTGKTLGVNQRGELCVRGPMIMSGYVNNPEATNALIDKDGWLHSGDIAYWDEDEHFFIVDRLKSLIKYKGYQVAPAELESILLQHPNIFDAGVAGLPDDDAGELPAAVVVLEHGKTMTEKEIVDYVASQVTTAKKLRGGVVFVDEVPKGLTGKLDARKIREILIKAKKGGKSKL

Row | SMILES | composite z-score (Albumin (Bos taurus)) | composite Z-score [1] | composite z-score [2] | composite z-score [3] | composite z-score [4] | composite z-score [5] | composite z-score [6] | composite z-score (Sam68 (KHDRBS1)) | composite z-score [7] | composite z-score [8] | composite z-score [9] | composite z-score [10] | composite z-score [11] | composite z-score [12] | composite z-score [13] | composite z-score [14] | z-score [15] | composite z-score (Lefty1) | composite z-score [16] | z-score [17]
1 | C=CCC(OC(C)=O)[C@@H]1[C@@H](N(Cc2cccc3ccccc23)C(=O)c2ccc(-c3ccccc3)cc2)c2cc(OCCCO)ccc2N1C(=O)c1ccc2ccccc2c1 (stereo not given in full) | 0.416 | -0.732 (inactive) | 0.116 | -0.0533 | 0.16 | 0.735 | 0.169 | 0.721 | -0.0354 | -0.0377 | -0.165 | 0.233 | 0.299 | 0.66 | 0.906 | -0.0101 | 0.0927 | 0.389 | 0.0002 | 0.797 (inactive)
2 | COCCOC(=O)N1C(=O)[C@@]2(c3cc(C#CCCO)ccc31)[C@H](C(=O)N1CCCCCCC1)[C@H]1C(=O)O[C@H](c3ccccc3)[C@H](c3ccccc3)N1[C@@H]2c1ccc(OCCO)cc1 | 0.796 | 1.91 (inactive) | 1.33 | 0.833 | 0.549 | 2.75 | 0.906 | 1.3 | 1.26 | 1.16 | 1.19 | 1.2 | 0.959 | 0.769 | 1.4 | 1.51 | -0.821 | 1.6 | 1.35 | 0.242 (inactive)
3 | CC[C@@H]1C=C(C(=O)O)[C@H](c2ccc(Br)cc2)N1S(=O)(=O)c1ccc(C)cc1 | 0.66 | 0.142 (inactive) | 0.167 | -0.0649 | 0.709 | 2.01 | 0.98 | 0.93 | 0.173 | 0.882 | 0.153 | 1.04 | 0.453 | 0.886 | 0.076 | -0.0934 | -0.785 | 0.0429 | 0.554 | 0.942 (inactive)
4 | CC1CC/C=C\[C@H]2OC34C=CCN(C(C)(C)C)C(=O)[C@H]3N(CCO)C(=O)[C@@H]4C2C(=O)O1 (stereo not given in full) | 0.922 | 0.108 (inactive) | -0.341 | -0.148 | 0.917 | 1.08 | 1.41 | -0.719 | -1.31 | -2.33 | -0.931 | -0.585 | -0.0131 | -0.671 | -0.352 | -0.845 | -0.315 | -0.991 | 0.119 | 0.864 (inactive)
5 | [N-]=[N+]=Nc1ccccc1[C@@H]1OC(c2ccc(OCCCO)cc2)=N[C@]1(CCS(=O)(=O)c1ccccc1)C(N)=O | 0.935 | 0.185 (inactive) | 0.308 | 0.125 | 0.438 | 2.02 | 1.66 | 1.29 | -0.227 | 1.16 | 0.712 | 1.23 | 0.203 | 1.02 | 1.28 | 0.423 | -0.995 | -0.411 | 0.881 | -13.5 (active)
6 | CCC[C@@H]1C[C@@]1(CCC)[C@@H](NC(=O)c1ccccc1)c1cccc(Cl)c1 | 0.941 | 0.432 (inactive) | 1.38 | 0.808 | 0.326 | 2.63 | 0.245 | 1.33 | 0.0667 | 0.954 | 1.52 | 1.17 | 0.535 | 0.596 | 0.219 | -0.331 | 0.349 | -0.544 | 1.11 | 0.841 (inactive)
7 | COc1ccc(C#Cc2ccc3c(c2)[C@]2(C(=O)N3)[C@H](C(=O)Nc3nc4ccccc4s3)[C@H]3C(=O)O[C@H](c4ccccc4)[C@H](c4ccccc4)N3[C@@H]2c2ccc(O)cc2)cc1 | 0.835 | 0.257 (inactive) | 1.29 | 0.158 | 0.406 | 2.65 | 0.641 | 1.31 | 0.172 | 1.12 | 0.973 | 1.24 | 0.289 | 0.997 | 1.38 | 0.882 | -2.22 | 1.72 | 1.18 | 0.0616 (inactive)
8 | N#Cc1ccc(NN2C(C(O)C(c3ccccc3)c3ccccc3)C=CC3C(=O)N(c4ccccc4)C(=O)C32)cc1 (stereo not given) | 0.983 | -0.442 (inactive) | 0.673 | 0.11 | 0.407 | 2.95 | -0.0751 | 1.3 | -0.558 | 1.17 | 0.238 | 1.26 | 0.545 | 1.01 | 0.337 | -0.469 | 1.49 | -0.0452 | 1.4 | 0.523 (inactive)
9 | COc1ccc(/C=C/C=O)cc1 | -0.85 | -0.174 (inactive) | -0.0032 | -0.0468 | -0.206 | -0.513 | 0.0998 | -0.235 | 0.309 | -0.415 | 0.0874 | -0.238 | -0.0113 | -1.76 | 0.853 | 0.138 | 0.769 | 0.321 | -0.367 | -0.756 (inactive)
10 | CCOC(=O)C[C@H]1[C@H](OC(=O)c2ccc(C(=O)c3ccccc3)cc2)[C@@H](NC(=O)CC(C)C)c2cc(OCCCO)ccc2N1C(=O)c1ccc2ccccc2n1 | 0.577 | -0.86 (inactive) | 0.206 | -0.114 | 0.232 | 1.21 | 0.323 | 1.29 | 0.448 | 1.12 | 1.35 | 1.21 | 0.0174 | 0.989 | 1.15 | 0.94 | 1.78 | 1.36 | 0.61 | 0.103 (inactive)
11 | C=CCOC(=O)[C@@H]1[C@H]2C(=O)O[C@H](c3ccccc3)[C@H](c3ccccc3)N2[C@H](c2ccc(OCCOC(=O)[C@@H]3C[C@@H]4C(=O)NCC(=O)N4[C@@H]3c3ccc(O)cc3)cc2)[C@@]12C(=O)Nc1ccc(I)cc12 | 0.471 | -0.666 (inactive) | -0.0879 | -0.108 | 0.617 | 1.04 | -0.143 | 1.31 | 1.03 | 1.19 | 1.88 | 1.21 | 0.823 | 0.342 | 1.36 | 1.27 | -1.73 | 0.734 | 0.86 | 0.401 (inactive)
